Measurements: publication PMC4336329 (PLoS ONE, 2015)
Screen size: about 310,000 compounds; about 14,000 (4.5%) showed an effect of 50% or more. Effects have a minus sign here. The sample holds strong results, similar compounds and a random draw of the others, so the mix is not that of the screen.

What follows are compounds tested against human ether-à-go-go-related gene (hERG) potassium channel (human, UniProt Q12809) (assay: primary screen, population patch clamp on CHO cells stably expressing hERG; higher = less effect of the substance).
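Also: peak tail current of the secondary pulse compared with the same well before compound.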

Sequence of human ether-à-go-go-related gene (hERG) potassium channel (Q12809 whole entry, looked up): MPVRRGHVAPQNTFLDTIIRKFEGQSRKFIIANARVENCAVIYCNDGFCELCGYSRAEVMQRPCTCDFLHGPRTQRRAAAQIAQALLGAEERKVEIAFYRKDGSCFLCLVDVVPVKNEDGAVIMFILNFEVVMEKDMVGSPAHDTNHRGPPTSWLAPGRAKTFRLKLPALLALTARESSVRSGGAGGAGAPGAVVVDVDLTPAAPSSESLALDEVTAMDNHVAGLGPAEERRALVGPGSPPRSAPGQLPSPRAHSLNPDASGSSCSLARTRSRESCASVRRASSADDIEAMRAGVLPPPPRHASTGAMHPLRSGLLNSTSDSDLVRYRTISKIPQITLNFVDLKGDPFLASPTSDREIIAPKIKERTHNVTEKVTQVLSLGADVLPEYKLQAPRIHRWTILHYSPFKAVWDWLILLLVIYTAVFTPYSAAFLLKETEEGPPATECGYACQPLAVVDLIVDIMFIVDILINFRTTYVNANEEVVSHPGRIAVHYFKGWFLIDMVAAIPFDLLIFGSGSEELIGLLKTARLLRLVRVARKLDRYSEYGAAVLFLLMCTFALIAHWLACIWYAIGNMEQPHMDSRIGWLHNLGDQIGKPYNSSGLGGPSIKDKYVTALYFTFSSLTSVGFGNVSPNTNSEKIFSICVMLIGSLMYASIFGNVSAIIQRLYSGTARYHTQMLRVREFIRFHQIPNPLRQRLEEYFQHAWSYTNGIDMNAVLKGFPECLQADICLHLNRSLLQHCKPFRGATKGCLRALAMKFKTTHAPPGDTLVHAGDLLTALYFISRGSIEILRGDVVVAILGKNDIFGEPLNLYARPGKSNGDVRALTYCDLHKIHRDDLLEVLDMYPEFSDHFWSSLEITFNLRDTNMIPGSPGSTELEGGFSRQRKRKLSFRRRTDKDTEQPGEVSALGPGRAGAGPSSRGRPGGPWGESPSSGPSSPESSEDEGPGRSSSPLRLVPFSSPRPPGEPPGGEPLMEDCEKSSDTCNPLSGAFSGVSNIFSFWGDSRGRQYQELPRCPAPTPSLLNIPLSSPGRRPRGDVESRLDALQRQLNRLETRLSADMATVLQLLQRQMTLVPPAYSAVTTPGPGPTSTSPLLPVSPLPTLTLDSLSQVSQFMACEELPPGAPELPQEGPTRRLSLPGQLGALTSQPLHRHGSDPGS

SMILES	hERG current change (%, negative = inhibition) at 10uM [%]
COc1ccc(NC(=O)c2ccc(Cl)nc2)cc1S(=O)(=O)N1CCCCC1	-59
Cc1ccc(/C=C/C(=O)Nc2ccc([N+](=O)[O-])cc2)o1	-1.05
COc1ccc(C[C@@H]2CN3C(=NC[C@@H]3C)N2C[C@H](C)NC(=O)CCC2CCCCC2)cc1	-67.4
Cc1nn(C(C)(C)C)c(C)c1/C=N/OC(=O)Nc1ccc(Cl)c(Cl)c1	1.85
O=C(CCc1ccccc1)Nc1cccc(NC(=O)CCc2ccccc2)c1	-13.4
O=C(CCc1ccccc1)NNC(=O)Cc1ccc(Cl)cc1	13.1
COc1ccc(N/C=C(\C#N)S(=O)(=O)c2ccc(Cl)cc2)c(OC)c1	-8.9
COC(=O)c1ccc(CO/N=C2\CCCc3nonc32)cc1	-35.1
C=CCn1c(CCNC(=O)c2ccccc2F)nnc1SCC(=O)Nc1nc(C)cs1	-5.2
CCc1nn(CC(=O)NCCc2ccc(S(N)(=O)=O)cc2)c(=O)c2cc3sccc3n12	20.1
CCOc1ccc(NC(=O)NC(C)c2ccc3c(c2)OCO3)cc1 (centres unmarked)	21.3
O=C(c1ccccc1)c1cccn1CC(=O)N1CCN(c2ccccc2)CC1	-9.33
Cc1nnc(NC(=O)CSc2nc3c(c(=O)n2C)SC(C)C3)s1 (centres unmarked)	4.1
Cc1cc(NC(=O)NC(=O)c2ccccc2)no1	23.1
Cc1ccccc1CN1CCN(CC(=O)NCCCN2CCN(c3ccc(F)cc3)CC2)C1=O	-71.2
CCOC(=O)c1c(C)[nH]c(C(=O)COC(=O)/C=C/c2ccc(O)c(OC)c2)c1C	2.87
O=C(c1ccc(OC2CCN(C/C=C/c3ccccc3)CC2)cc1)N1CCCCC1	-53.1
O=C(CCc1ccccn1)N1CCCC(N2CCN(c3cccc(C(F)(F)F)c3)CC2)C1 (centres unmarked)	-68.2
Cn1c(=Nc2ccc(N3CCOCC3)cc2)ccc2ccccc21	-47.5

SMILES	hERG current change (%, negative = inhibition) at 10uM [%]
O=C(COc1ccc(Cl)cc1)N1CCN(Cc2ccc([N+](=O)[O-])cc2)CC1.O=C(O)C(=O)O	-74.2
CC(=O)Oc1ccc(-c2cc3ccccc3oc2=O)cc1	0.436
Cc1nc2oc3c(NCC4CCCO4)ncnc3c2c2c1COC(C)(C)C2 (centres unmarked)	-16.6
COc1ccc(OC(C)C(=O)Nc2ccc([N+](=O)[O-])cc2)cc1 (centres unmarked)	3.6
CCC(C)(C)NC(=O)C(c1ccc(OC)cc1)N(C(=O)CCC(=O)Nc1cc(C)on1)c1ccc2c(c1)OCCO2 (centres unmarked)	11.1
COc1ccc(N2CCN(CCNC(=O)c3c(C)cc(=O)oc3C)CC2)cc1	-12.2
CCc1nn(CC(=O)NCCCN(CC)c2cccc(C)c2)c(=O)c2cc3occc3n12	-16.3
CSc1ccccc1NC(=O)CN1CCN(Cc2ccccc2)CC1	-66.3
O=C(CCCn1c(SCc2cccc(F)c2)nc2ccccc2c1=O)NCC1CCCO1 (centres unmarked)	8.35
COC(=O)C1=C(C(=O)OC)N2C=CC=CC2(C)C(C(=O)OC)=C1C(=O)OC (centres unmarked)	-5.49
COC(=O)N/N=C(\C)c1ccccc1OC(F)F	1.52
Nc1nc(-c2ccccc2)nc2sc3c(c12)CCCC3	11.7
COc1ccc(-c2csc(N(CC3CCCO3)C(=O)c3cccs3)n2)cc1 (centres unmarked)	-11.4
O=C(Nc1ccc(SC(F)F)cc1)C1CC(=O)N(Cc2ccccc2)C1 (centres unmarked)	-48
CC12CCC(=O)N1C(C(=O)OCC(=O)Nc1cccc(S(=O)(=O)N3CCCCCC3)c1)CS2 (centres unmarked)	-86.8
COc1ccc2c(C(=O)CN(C)C3CCCCC3)c[nH]c2c1	9.09
COc1cc(N)ccc1NC(=O)c1cc2ccccc2o1	13.1
CCc1ccc2nc(N(CCCN(C)C)C(=O)c3ccc(S(=O)(=O)N(C)C4CCCCC4)cc3)sc2c1.Cl	8.35
COc1cc(CNc2nnnn2C)ccc1OCc1c(F)cccc1Cl	0.756

SMILES	hERG current change (%, negative = inhibition) at 10uM [%]
CCCCn1c(SCC(=O)NCCOC)nc2ccc(N3CCOCC3)cc2c1=O	-2.94
COc1ccccc1N(C(=O)CCl)c1cn(C(C)=O)c2ccccc12	-10.6
COc1ccc(NC(=O)/C=C/c2ccccc2[N+](=O)[O-])c(OC)c1	4.66
OCCC1CN(Cc2cnc(-c3ccccc3)s2)CCN1CCc1ccccc1 (centres unmarked)	-71.2
OCC1(Cc2ccccc2)CCCN(Cc2cn[nH]c2-c2ccccc2)C1 (centres unmarked)	-16.4
Brc1ccc2ncnc(NCc3cccnc3)c2c1	-60.2
COc1ccc(NC(=S)NC(=O)/C=C/c2ccco2)cc1	-4.31
Cc1cccc(NS(=O)(=O)c2cccc(C(=O)NCc3ccccc3CN3CCOCC3)c2)c1	-26
COc1cc(CNC(=O)c2ccc3c(c2)S(=O)(=O)c2ccccc2C3=O)cc(OC)c1	-0.0926
O=C(Nc1ccccc1)c1ccc(Nc2c([N+](=O)[O-])cc([N+](=O)[O-])c3ccccc23)cc1	6.49
CSCCC(=O)NC1CC(C)(C)Cc2c1cnn2-c1ccccc1C (centres unmarked)	-10.4
O=C(c1cc2cc([N+](=O)[O-])ccc2oc1=O)N1CCOCC1	-0.062
Cc1ccn(CCC(=O)NC2CC(C)(C)Cc3c2cnn3-c2ccccc2C)n1 (centres unmarked)	-25.6
O=C(c1ccccc1-n1cccc1)N1N=C(C(F)F)CC1(O)C(F)F (centres unmarked)	-63.2
O=C(CCNC(=O)C1CCN(S(=O)(=O)c2ccccc2)CC1)Nc1cccc(C(F)(F)F)c1	-45.1
CC1CCN(C(=O)C2CCCN(S(=O)(=O)c3cccc4nsnc34)C2)CC1 (centres unmarked)	-27.8
CS(=O)(=O)O.NC(=Nc1ccccc1)NC(=O)c1nc(Cl)c(N)nc1N	-50
CCOC(=O)C1CCN(C(=O)COc2ccc(Br)cc2C)CC1	-19.3
